Results reported in PubChem BioAssay (EPA / NIEHS).
Inconclusive results are not listed. More than one record can exist for a structure, and the calls need not agree. Activity calls are given as the source filed them. Rule for the calls, unless noted: active = hit-call score of the fitted dose curve at least 0.9, where 1 is the maximum; inconclusive = response in the unintended direction; inactive = score below 0.9.

target: human RAR-related Orphan Receptor gamma (RORg), RORC (gene 6097) (UniProt P51449); assay: ATG_RORg_TRANS: Attagene TRANS-FACTORIAL HepG2 Assay for human RAR-related Orphan Receptor gamma (RORg) (AID 2283011); conditions: not given
Method in brief: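 HepG2 cells transiently transfected with GAL4-UAS reporter units and chimeric RORg-Gal4 construct; after 24 h chemical exposure, reporter mRNA measured by RT-PCR with fluorescent capillary electrophoresis, gain of signal fitted against DMSO.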

Sequence of human RAR-related Orphan Receptor gamma (RORg), RORC (gene 6097) (P51449 whole entry, looked up, the tested form may be a part): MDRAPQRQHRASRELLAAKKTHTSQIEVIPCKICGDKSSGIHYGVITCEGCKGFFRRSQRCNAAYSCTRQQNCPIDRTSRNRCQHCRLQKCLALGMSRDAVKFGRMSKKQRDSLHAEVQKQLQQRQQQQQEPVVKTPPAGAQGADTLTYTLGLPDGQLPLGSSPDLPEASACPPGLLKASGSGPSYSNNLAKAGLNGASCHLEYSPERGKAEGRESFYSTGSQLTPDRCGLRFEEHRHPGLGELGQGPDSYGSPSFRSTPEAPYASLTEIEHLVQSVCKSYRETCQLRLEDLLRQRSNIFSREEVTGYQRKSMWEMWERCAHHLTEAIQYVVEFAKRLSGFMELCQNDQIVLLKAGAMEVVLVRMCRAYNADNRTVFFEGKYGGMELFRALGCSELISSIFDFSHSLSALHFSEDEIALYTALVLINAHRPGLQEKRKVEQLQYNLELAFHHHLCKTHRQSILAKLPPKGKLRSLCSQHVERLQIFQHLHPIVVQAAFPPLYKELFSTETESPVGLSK
Sequence of E-selectin (Homo sapiens) (P16581 whole entry, looked up): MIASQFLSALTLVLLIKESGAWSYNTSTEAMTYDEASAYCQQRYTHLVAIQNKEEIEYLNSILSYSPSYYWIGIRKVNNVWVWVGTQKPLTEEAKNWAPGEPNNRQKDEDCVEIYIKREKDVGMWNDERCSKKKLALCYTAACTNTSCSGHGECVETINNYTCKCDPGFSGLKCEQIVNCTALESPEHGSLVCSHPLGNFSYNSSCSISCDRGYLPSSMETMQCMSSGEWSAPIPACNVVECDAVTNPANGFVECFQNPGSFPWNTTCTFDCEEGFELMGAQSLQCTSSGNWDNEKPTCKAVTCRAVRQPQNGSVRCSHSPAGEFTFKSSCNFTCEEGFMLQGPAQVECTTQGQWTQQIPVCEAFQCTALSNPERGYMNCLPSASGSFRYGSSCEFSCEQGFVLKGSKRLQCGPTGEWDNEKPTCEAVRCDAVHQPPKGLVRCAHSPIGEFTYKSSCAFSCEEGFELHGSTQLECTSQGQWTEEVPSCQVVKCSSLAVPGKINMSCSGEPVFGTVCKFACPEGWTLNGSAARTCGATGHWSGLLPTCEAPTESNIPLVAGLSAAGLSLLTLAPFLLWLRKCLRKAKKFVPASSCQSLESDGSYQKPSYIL

| SMILES | outcome |
| --- | --- |
| C1CCCNCC1 | inactive |
| OCC=Cc1ccccc1 | inactive |
| CCO[Si](CCC#N)(OCC)OCC | inactive |
| CCCCOC(=O)C(C)OC(=O)CCC (stereo not drawn) | inactive |
| CCC(=O)OC/C=C(\C)CCC=C(C)C | inactive |
| CC(C)=CCCC(C)=CC(=O)O | inactive |
| COc1ccc(OC)cc1 | inactive |
| OCCN1CCOCC1 | inactive |
| CCO[Si](CC)(OCC)OCC | inactive |
| CC(=O)Oc1c(C)c(C)c2c(c1C)CC[C@@](C)(CCC[C@H](C)CCC[C@H](C)CCCC(C)C)O2 | inactive |
| CC(C)(C)c1ccc(S)cc1 | inactive |
| NC(N)=NC(N)=NCCc1ccccc1 | inactive |
| CC(C)(O)CCc1ccccc1 | inactive |
| CC=CC(=O)C1=C(C)C=CCC1(C)C | inactive |
| [O-]/[N+](=N\O)c1ccccc1 | inactive |
| CCCCCCCCCCCCCC(=O)OCC | inactive |
| CC(C)(CO)CO | inactive |
| NC(N)=S | inactive |
| Cc1ccccc1S | inactive |
| CCCC1CCC(=O)CC1 | inactive |

target: Retinoic acid receptor RXR-alpha (Homo sapiens) (UniProt P19793); assay: ATG_RXRa_TRANS: Attagene TRANS-FACTORIAL HepG2 Assay for human Retinoid X Receptor alpha (RXRa) (AID 2283012); conditions: not given
Method in brief: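 HepG2 cells transiently transfected with multiplexed GAL4-UAS reporter units and chimeric NR-GAL4 fusions, dosed 24 h. Reporter mRNA measured by RT-PCR, FAM labelling, HpaI digestion and capillary electrophoresis; gain-of-signal fitted relative to DMSO baseline.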

Sequence of Retinoic acid receptor RXR-alpha (Homo sapiens) (P19793 whole entry, looked up, the tested form may be a part): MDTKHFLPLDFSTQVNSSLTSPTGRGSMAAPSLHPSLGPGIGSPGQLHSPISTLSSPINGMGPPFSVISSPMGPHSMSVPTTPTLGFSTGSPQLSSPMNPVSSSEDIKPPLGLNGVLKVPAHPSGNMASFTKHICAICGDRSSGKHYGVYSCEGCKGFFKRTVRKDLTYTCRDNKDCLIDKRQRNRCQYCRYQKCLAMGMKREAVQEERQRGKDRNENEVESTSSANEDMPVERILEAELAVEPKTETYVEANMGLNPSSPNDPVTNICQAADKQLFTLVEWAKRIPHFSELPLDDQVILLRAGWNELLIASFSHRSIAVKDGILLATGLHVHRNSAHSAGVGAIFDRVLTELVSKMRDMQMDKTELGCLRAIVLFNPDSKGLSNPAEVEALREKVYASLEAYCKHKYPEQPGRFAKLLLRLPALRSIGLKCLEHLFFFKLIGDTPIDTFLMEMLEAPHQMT

| SMILES | outcome |
| --- | --- |
| NC(=O)NC(N)=O | inactive |
| CC12CCC(C1)C(C)(C)C2O (stereo not drawn) | inactive |
| CCCCCC1CCC(=O)O1 (stereo not drawn) | inactive |
| CC1=CCC(C(C)C)=CC1 | inactive |
| CC(C)C(=O)OCC=Cc1ccccc1 | inactive |
| CC(O)COCC(C)O (stereo not drawn) | inactive |
| CC(CO)(CO)[N+](=O)[O-] | inactive |
| O=S1(=O)CC=CC1 | inactive |
| O=C(O)c1ccco1 | inactive |
| CCCCCCC(C)O (stereo not drawn) | inactive |
| CCC(=O)OC(C)(C)C1CC=C(C)CC1 (stereo not drawn) | inactive |
| CC(C)C(=O)c1ccccc1 | inactive |
| CC(C)(O)C(=O)c1ccc(OCCO)cc1 | inactive |
| O=C(C=Cc1ccccc1)OCCCc1ccccc1 | inactive |

target: human Retinoid X Receptor beta (RXRb), RXRB (gene 6257) (UniProt P28702); assay: ATG_RXRb_TRANS: Attagene TRANS-FACTORIAL HepG2 Assay for human Retinoid X Receptor beta (RXRb) (AID 2283013); conditions: not given
Method in brief: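 HepG2 cells transiently transfected with multiplexed reporter units driven by GAL4-UAS and exogenous chimeric NR-Gal4 proteins; treated 24 h. Reporter mRNA measured by RT-PCR, 6-FAM labelling and capillary electrophoresis; gain-of-signal fitted versus DMSO baseline.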

Sequence of human Retinoid X Receptor beta (RXRb), RXRB (gene 6257) (P28702 whole entry, looked up, the tested form may be a part): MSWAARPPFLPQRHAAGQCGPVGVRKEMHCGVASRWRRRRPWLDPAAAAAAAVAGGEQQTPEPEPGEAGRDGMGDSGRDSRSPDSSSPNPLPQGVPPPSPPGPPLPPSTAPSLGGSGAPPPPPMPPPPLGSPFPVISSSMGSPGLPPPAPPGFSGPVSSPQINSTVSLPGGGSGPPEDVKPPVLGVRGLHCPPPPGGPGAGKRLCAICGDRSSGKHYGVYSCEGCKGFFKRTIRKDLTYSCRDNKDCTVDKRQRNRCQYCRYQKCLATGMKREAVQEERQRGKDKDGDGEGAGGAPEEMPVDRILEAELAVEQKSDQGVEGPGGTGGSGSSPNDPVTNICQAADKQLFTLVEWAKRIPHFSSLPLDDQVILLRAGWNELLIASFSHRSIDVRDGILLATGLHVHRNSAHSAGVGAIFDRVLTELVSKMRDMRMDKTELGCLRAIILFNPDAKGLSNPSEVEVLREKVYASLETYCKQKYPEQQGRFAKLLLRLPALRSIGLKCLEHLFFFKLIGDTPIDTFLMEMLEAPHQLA

| SMILES | outcome | AC50 |
| --- | --- | --- |
| NC(=O)NC(N)=O | inactive |  |
| CC12CCC(C1)C(C)(C)C2O (stereo not drawn) | inactive |  |
| CCCCCC1CCC(=O)O1 (stereo not drawn) | inactive |  |
| CC1=CCC(C(C)C)=CC1 | inactive |  |
| CC(CO)(CO)[N+](=O)[O-] | inactive |  |
| O=C(O)c1ccco1 | inactive |  |
| CCCCCCC(C)O (stereo not drawn) | inactive |  |
| CC(C)=CCCC(C)=CC(=O)O | inactive |  |
| OCCN1CCOCC1 | inactive |  |
| CC(=O)Oc1c(C)c(C)c2c(c1C)CC[C@@](C)(CCC[C@H](C)CCC[C@H](C)CCCC(C)C)O2 | inactive |  |
| CC(C)(C)c1ccc(S)cc1 | inactive |  |
| CCC(=O)OC(C)(C)C1CC=C(C)CC1 (stereo not drawn) | inactive |  |
| CC(C)(O)CCc1ccccc1 | inactive |  |
| CC(C)C(=O)c1ccccc1 | inactive |  |
| CC=CC(=O)C1=C(C)C=CCC1(C)C | inactive |  |
| [O-]/[N+](=N\O)c1ccccc1 | inactive |  |
| O=C(C=Cc1ccccc1)OCCCc1ccccc1 |  | 66.6 µM (active) |
| Cc1ccccc1S | inactive |  |

target: human Thyroid Receptor alpha (THRa1), THRA (gene 7067) (UniProt P10827); assay: ATG_THRa1_TRANS: Attagene TRANS-FACTORIAL HepG2 Assay for human Thyroid Receptor alpha (THRa1) (AID 2283014); conditions: not given
Method in brief: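 HepG2 cells transiently transfected with chimeric NR-Gal4 and GAL4-UAS reporter units, dosed 24 h. Reporter mRNA quantified by RT-PCR, fluorescent labeling, HpaI digestion and capillary electrophoresis; gain-of-signal fit versus DMSO.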

Sequence of human Thyroid Receptor alpha (THRa1), THRA (gene 7067) (P10827 whole entry, looked up, the tested form may be a part): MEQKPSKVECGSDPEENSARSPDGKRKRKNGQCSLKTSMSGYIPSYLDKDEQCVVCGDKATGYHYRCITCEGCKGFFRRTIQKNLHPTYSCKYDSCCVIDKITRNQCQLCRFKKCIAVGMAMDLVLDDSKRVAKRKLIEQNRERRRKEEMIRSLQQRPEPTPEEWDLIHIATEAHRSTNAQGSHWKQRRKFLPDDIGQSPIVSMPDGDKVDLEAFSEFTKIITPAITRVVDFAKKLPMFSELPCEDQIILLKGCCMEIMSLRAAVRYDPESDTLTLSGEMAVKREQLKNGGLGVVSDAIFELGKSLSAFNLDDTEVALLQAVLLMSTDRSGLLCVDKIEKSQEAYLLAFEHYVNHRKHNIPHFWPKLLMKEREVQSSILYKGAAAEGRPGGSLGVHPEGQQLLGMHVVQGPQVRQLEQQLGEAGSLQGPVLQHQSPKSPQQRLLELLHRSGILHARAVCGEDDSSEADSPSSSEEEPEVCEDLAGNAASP

| SMILES | outcome |
| --- | --- |
| C1CCCNCC1 | inactive |
| OCC=Cc1ccccc1 | inactive |
| CCO[Si](CCC#N)(OCC)OCC | inactive |
| CCCCOC(=O)C(C)OC(=O)CCC (stereo not drawn) | inactive |
| CCC(=O)OC/C=C(\C)CCC=C(C)C | inactive |
| OCCN1CCOCC1 | inactive |
| CC(=O)Oc1c(C)c(C)c2c(c1C)CC[C@@](C)(CCC[C@H](C)CCC[C@H](C)CCCC(C)C)O2 | inactive |
| NC(N)=NC(N)=NCCc1ccccc1 | inactive |
| CCCCCCCCCCCCCC(=O)OCC | inactive |
| NC(N)=S | inactive |
| Cc1ccccc1S | inactive |

read-out: E-selectin (Homo sapiens) (UniProt P16581); assay: BSK_3C_Eselectin: BioMAP Diversity Plus: 3C Assay for Eselectin Biomarker Activity (AID 2283015; active = hit-call score of the fitted dose curve at least 0.9, where 1 is the maximum; inactive = score below 0.9;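 note: cell surface E-selectin protein quantified by ELISA 24 h after dosing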); conditions: primary human endothelial cells (HUVEC); actives raise or lower the signal
Method in brief: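 Primary human umbilical vein endothelial cells (3C system), read 24 h after compound addition; E-selectin measured by ELISA. Bidirectional curve fitting against DMSO baseline; cytotoxicity by parallel SRB total-protein staining.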

| SMILES | outcome |
| --- | --- |
| OCCN1CCOCC1 | inactive |
| CC=CC(=O)C1=C(C)C=CCC1(C)C | inactive |
| CC(C)(CO)CO | inactive |

read-out: Interleukin-1 alpha (IL1a), IL1A (gene 3552); assay: BSK_BE3C_IL1a: BioMAP Diversity Plus: BE3C Assay for Interleukin-1 alpha (IL1a) Biomarker Activity (AID 2283016; active = hit-call score of the fitted dose curve at least 0.9, where 1 is the maximum; inactive = score below 0.9); conditions: primary human bronchial epithelial cells; actives raise or lower the signal
Method in brief: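 Human primary bronchial epithelial cells (BE3C system) were dosed with compound and IL-1a measured by ELISA 24 h later. Activity was fitted bidirectionally against DMSO baseline; cytotoxicity was tracked in parallel cultures by SRB total-protein staining.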

| SMILES | outcome |
| --- | --- |
| OCCN1CCOCC1 | inactive |
| CC=CC(=O)C1=C(C)C=CCC1(C)C | inactive |
| CC(C)(CO)CO | inactive |

read-out: Monocyte Chemoattractant Protein-1 (MCP1), CCL2 (gene 6347); assay: BSK_3C_MCP1: BioMAP Diversity Plus: 3C Assay for Monocyte Chemoattractant Protein-1 (MCP1) Biomarker Activity (AID 2283017; active = hit-call score of the fitted dose curve at least 0.9, where 1 is the maximum; inactive = score below 0.9); conditions: primary human endothelial cells (HUVEC); actives raise or lower the signal
Method in brief: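 Human umbilical vein endothelial cells (3C system) exposed to chemicals for 24 h; MCP-1 quantified by ELISA against the DMSO baseline with bidirectional fitting, and parallel SRB staining used to assess cytotoxicity.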

| SMILES | outcome |
| --- | --- |
| OCCN1CCOCC1 | inactive |
| CC=CC(=O)C1=C(C)C=CCC1(C)C | inactive |
| CC(C)(CO)CO | inactive |

read-out: Monocyte Chemoattractant Protein-1 (MCP1), CCL2 (gene 6347); assay: BSK_4H_MCP1: BioMAP Diversity Plus: 4H Assay for Monocyte Chemoattractant Protein-1 (MCP1) Biomarker Activity (AID 2283018; active = hit-call score of the fitted dose curve at least 0.9, where 1 is the maximum; inactive = score below 0.9); conditions: primary human endothelial cells (HUVEC); actives raise or lower the signal
Method in brief: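 Human umbilical vein endothelial cells (4H system) dosed with chemical; MCP-1 measured by ELISA 24 h after dosing. Bidirectional curve fitting against DMSO negative control as baseline; parallel SRB total-protein staining tracks overt cytotoxicity.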

| SMILES | outcome |
| --- | --- |
| OCCN1CCOCC1 | inactive |
| CC=CC(=O)C1=C(C)C=CCC1(C)C | inactive |
| CC(C)(CO)CO | inactive |

read-out: Human Leukocyte Antigen - DR isotype (HLADR), HLA-DRA (gene 3122); assay: BSK_3C_HLADR: BioMAP Diversity Plus: 3C Assay for Human Leukocyte Antigen - DR isotype (HLADR) Biomarker Activity (AID 2283019; active = hit-call score of the fitted dose curve at least 0.9, where 1 is the maximum; inactive = score below 0.9;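 note: ELISA of cell-surface HLA-DR on HUVEC 24 h after dosing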); conditions: primary human endothelial cells (HUVEC); actives raise or lower the signal
Method in brief: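 HUVEC monoculture, HLA-DR measured by ELISA 24 h after chemical dosing. Fitted bidirectionally against DMSO baseline; parallel SRB staining assessed cytotoxicity, with 3C proliferation read by SRB at 48 h.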

| SMILES | outcome |
| --- | --- |
| OCCN1CCOCC1 | inactive |
| CC=CC(=O)C1=C(C)C=CCC1(C)C | inactive |
| CC(C)(CO)CO | inactive |

read-out: Interleukin-8 (IL8), CXCL8 (gene 3576); assay: BSK_3C_IL8: BioMAP Diversity Plus: 3C Assay for Interleukin-8 (IL8) Biomarker Activity (AID 2283020; active = hit-call score of the fitted dose curve at least 0.9, where 1 is the maximum; inactive = score below 0.9); conditions: primary human endothelial cells (HUVEC); actives raise or lower the signal
Method in brief: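 Primary human umbilical vein endothelial cells (3C system) were exposed to test chemical for 24 h, then IL-8 was quantified by ELISA. Responses were fitted bidirectionally against DMSO vehicle as baseline.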

| SMILES | outcome |
| --- | --- |
| OCCN1CCOCC1 | inactive |
| CC=CC(=O)C1=C(C)C=CCC1(C)C | inactive |
| CC(C)(CO)CO | inactive |

target: human Vitamin D Receptor (VDR), VDR (gene 7421) (UniProt P11473); assay: ATG_VDR_TRANS: Attagene TRANS-FACTORIAL HepG2 Assay for human Vitamin D Receptor (VDR) (AID 2283022); conditions: not given
Method in brief: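 HepG2 cells were transiently transfected with GAL4-UAS reporter units and a chimeric VDR-Gal4 construct, then dosed for 24 hours. Reporter mRNA was quantified by RT-PCR, fluorescent labeling, HpaI digestion and capillary electrophoresis; gain of signal analysed vs DMSO.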

Sequence of human Vitamin D Receptor (VDR), VDR (gene 7421) (P11473 whole entry, looked up, the tested form may be a part): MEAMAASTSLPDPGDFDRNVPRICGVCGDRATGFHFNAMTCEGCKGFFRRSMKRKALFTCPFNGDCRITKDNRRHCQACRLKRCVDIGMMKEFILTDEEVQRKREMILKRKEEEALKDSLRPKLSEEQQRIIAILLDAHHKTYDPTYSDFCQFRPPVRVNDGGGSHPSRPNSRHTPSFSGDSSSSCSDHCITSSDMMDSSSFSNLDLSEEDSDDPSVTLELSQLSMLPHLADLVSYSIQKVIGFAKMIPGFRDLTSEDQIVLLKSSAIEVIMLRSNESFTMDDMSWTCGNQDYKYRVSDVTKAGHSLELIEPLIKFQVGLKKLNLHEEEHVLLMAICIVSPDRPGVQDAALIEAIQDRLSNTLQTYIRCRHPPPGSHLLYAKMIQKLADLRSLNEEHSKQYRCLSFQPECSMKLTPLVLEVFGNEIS

| SMILES | outcome |
| --- | --- |
| OCC=Cc1ccccc1 | inactive |
| CCCCOC(=O)C(C)OC(=O)CCC (stereo not drawn) | inactive |
| CCC(=O)OC/C=C(\C)CCC=C(C)C | inactive |
| COc1ccc(OC)cc1 | inactive |
| CCO[Si](CC)(OCC)OCC | inactive |
| CC(=O)Oc1c(C)c(C)c2c(c1C)CC[C@@](C)(CCC[C@H](C)CCC[C@H](C)CCCC(C)C)O2 | inactive |
| CC(C)(C)c1ccc(S)cc1 | inactive |
| Cc1ccccc1S | inactive |
| CCCC1CCC(=O)CC1 | inactive |

read-out: not listed separately; assay: BSK_3C_SRB: Viability Assessment in the BioMAP Diversity Plus: 3C Assay (AID 2283023; active = hit-call score of the fitted dose curve at least 0.9, where 1 is the maximum; inactive = score below 0.9;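 note: fitted both ways against DMSO so a hit may be signal rise or drop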); conditions: primary human endothelial cells (HUVEC)
Method in brief: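 Human umbilical vein endothelial cells in the 3C system, treated 24 h. Total protein measured by 0.1% sulforhodamine B staining after 10% TCA fixation, read at 560 nm; bidirectional fit versus DMSO.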

| SMILES | outcome |
| --- | --- |
| OCCN1CCOCC1 | inactive |
| CC=CC(=O)C1=C(C)C=CCC1(C)C | inactive |
| CC(C)(CO)CO | inactive |

read-out: Pselectin, SELP (gene 6403); assay: BSK_4H_Pselectin: BioMAP Diversity Plus: 4H Assay for Pselectin Biomarker Activity (AID 2283026; active = hit-call score of the fitted dose curve at least 0.9, where 1 is the maximum; inactive = score below 0.9); conditions: primary human endothelial cells (HUVEC); actives raise or lower the signal
Method in brief: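 Primary human umbilical vein endothelial cells were exposed to test chemical for 24 h, then cell-surface P-selectin was quantified by ELISA. Activity was fitted bidirectionally against DMSO as negative control and baseline.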

| SMILES | outcome | AC50 |
| --- | --- | --- |
| OCCN1CCOCC1 | inactive |  |
| CC=CC(=O)C1=C(C)C=CCC1(C)C | inactive |  |
| CC(C)(CO)CO | inactive | 5.64 µM (active) |

read-out: not listed separately; assay: BSK_BE3C_SRB: Viability Assessment in the BioMAP Diversity Plus: BE3C Assay (AID 2283028; active = hit-call score of the fitted dose curve at least 0.9, where 1 is the maximum; inactive = score below 0.9); conditions: primary human bronchial epithelial cells
Method in brief: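 Human bronchial epithelial primary cells in confluent culture, 24 h after chemical dosing; total protein by 0.1% SRB staining after 10% TCA fixation, read at 560 nm. Bidirectional fitting versus DMSO baseline.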

| SMILES | outcome |
| --- | --- |
| OCCN1CCOCC1 | inactive |
| CC=CC(=O)C1=C(C)C=CCC1(C)C | inactive |
| CC(C)(CO)CO | inactive |

read-out: Thrombomodulin, THBD (gene 7056); assay: BSK_3C_Thrombomodulin: BioMAP Diversity Plus: 3C Assay for Thrombomodulin Biomarker Activity (AID 2283029; active = hit-call score of the fitted dose curve at least 0.9, where 1 is the maximum; inactive = score below 0.9); conditions: primary human endothelial cells (HUVEC); actives raise or lower the signal
Method in brief: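 Primary human umbilical vein endothelial cells (3C system) were exposed to chemical for 24 h, then thrombomodulin levels were measured by ELISA. Activity was fitted bidirectionally against the DMSO negative control as baseline.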

| SMILES | outcome |
| --- | --- |
| OCCN1CCOCC1 | inactive |
| CC=CC(=O)C1=C(C)C=CCC1(C)C | inactive |
| CC(C)(CO)CO | inactive |
